# Data from PubChem BioAssay (NCI).
# About 83,000 compounds went through this panel and 20% of them were active in at least one assay; those are over-represented in the sample as a whole.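 Growth was measured after 48 h exposure to one concentration of compound in 96-well plates. Values under 10 count as active.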 Unmarked numbers belong to inactive results. Activity calls are given as the source filed them.
# Legend:
# Assay in all cases: NCI-60 one-dose screen, 48 h (100 = growth as untreated, 0 = no growth, -100 = all killed)
# Conditions in all cases: 10 µM unless noted
# DU-145 prostate = system: DU-145 prostate
# K-562 leukemia = system: K-562 leukemia
# MALME-3M melanoma = system: MALME-3M melanoma
# MDA-MB-231 breast = system: MDA-MB-231 breast
# RXF 393 renal = system: RXF 393 renal
# SF-268 CNS = system: SF-268 CNS
# SF-295 CNS = system: SF-295 CNS
# SF-539 CNS = system: SF-539 CNS
# UACC-257 melanoma = system: UACC-257 melanoma
# HCT-15 colon = system: HCT-15 colon
# HT29 colon = system: HT29 colon
# SNB-75 CNS = system: SNB-75 CNS
# SNB-19 CNS = system: SNB-19 CNS
# U251 CNS = system: U251 CNS
# PC-3 prostate = system: PC-3 prostate
# SK-MEL-5 melanoma = system: SK-MEL-5 melanoma
# UACC-62 melanoma = system: UACC-62 melanoma
# LOX IMVI melanoma = system: LOX IMVI melanoma
# SK-MEL-28 melanoma = system: SK-MEL-28 melanoma
# M14 melanoma = system: M14 melanoma
SMILES,growth (DU-145 prostate),growth (K-562 leukemia),growth (MALME-3M melanoma),growth (MDA-MB-231 breast),growth (RXF 393 renal),growth (SF-268 CNS),growth (SF-295 CNS),growth (SF-539 CNS),growth (UACC-257 melanoma),growth (HCT-15 colon),growth (HT29 colon),growth (SNB-75 CNS),growth (SNB-19 CNS),growth (U251 CNS),growth (PC-3 prostate),growth (SK-MEL-5 melanoma),growth (UACC-62 melanoma),growth (LOX IMVI melanoma),growth (SK-MEL-28 melanoma),growth (M14 melanoma)
Cc1ccc(/C=C(/C#N)n2nnc3ncccc32)cc1,-27.2% (active),5.03% (active),22.7%,-3.95% (active),-28.4% (active),25.3%,27.8%,-53.8% (active),31.1%,2.19% (active),6.53% (active),-2.77% (active),56.7%,40.4%,22.3%,12.5%,22.1%,4.54% (active),28.3%,
C/C(=C\CCc1ccoc1)CC/C=C(\C)CCCC1COC(=O)C1 (stereo not given),105%,98.4%,89.5%,92.6%,99.1%,107%,99%,93.4%,101%,99.2%,113%,96.7%,99.6%,95.6%,91.2%,98.6%,80%,,96.9%,
CCOC(=O)/C=C1/SC(=Nc2ccc(C#N)cc2)N(Cc2ccco2)C1=O,39.2%,8.76% (active),47.6%,57%,-23.9% (active),73.2%,88.8%,38.1%,54.9%,-4.1% (active),35%,83.3%,67.1%,59.8%,20.2%,62.5%,35.5%,-73.2% (active),38.5%,
CC(=O)OCC(=O)[C@@]1(O)CC[C@H]2[C@@H]3CCC4=CC(=O)CC[C@]4(C)[C@@]3(F)[C@@H](O)C[C@@]21C,96%,108%,120%,103%,129%,91.5%,115%,90.8%,94.6%,105%,114%,113%,107%,111%,93.7%,94.8%,97.3%,96.6%,112%,
CCOC1Oc2ccccc2C(=O)/C1=N/c1nccs1 (stereo not given),101%,84.9%,51.9%,78.1%,102%,76.9%,93.5%,93.9%,112%,80%,105%,75.1%,91.7%,82%,67.8%,101%,78.7%,85.2%,99.9%,
N#Cc1ccccc1C#Cc1ccccc1C#Cc1ccc(OCCCCCCOc2ccc(C#Cc3ccccc3C#Cc3ccccc3C#N)cc2)cc1,111%,96.7%,102%,88.5%,97.7%,115%,106%,97.6%,103%,123%,111%,106%,108%,106%,99.5%,73.8%,83.3%,98.4%,113%,
CC1CN(CC(O)c2ccc(Br)cc2)CCO1 (stereo not given),114%,96.9%,116%,123%,124%,99.9%,112%,106%,105%,107%,113%,91.4%,105%,95.8%,101%,108%,108%,107%,119%,
Cc1c2oc3c(C)ccc(C(=O)OC(C)C4NC(=O)C(C(C)C)N(C)C(=O)CN(C)C(=O)C5CCCN5C(=O)C(C(C)C)NC4=O)c3nc-2c(C(=O)OC(C)C2NC(=O)C(C(C)C)N(C)C(=O)CN(C)C(=O)C3CCCN3C(=O)C(C(C)C)NC2=O)c(N)c1=O (stereo not given),11.4%,5.53% (active),-37.6% (active),3.61% (active),-78.5% (active),-5.9% (active),-9.17% (active),-11.4% (active),,7.36% (active),-29.2% (active),-73.8% (active),3.31% (active),14.8%,10.4%,-92% (active),-71% (active),4.35% (active),-20.8% (active),-55.7% (active)
CCN(Cc1cccc(S(=O)(=O)[O-])c1)c1ccc(C(=C2C=CC(=[N+](CC)Cc3cccc(S(=O)(=O)O)c3)C=C2)c2ccccc2S(=O)(=O)O)cc1,107%,90.8%,118%,100%,106%,94.6%,94.5%,97.4%,,103%,103%,87.9%,106%,99.2%,93.7%,97.4%,101%,96%,109%,98.4%
COc1cc(/C=N/NC(=O)c2ccc(C(F)(F)F)nc2Nc2cc(Cl)ccc2C)cc(OC)c1OC,154%,83.8%,61.8%,86.3%,77.7%,88.9%,70.9%,103%,112%,104%,127%,96%,75.4%,87.4%,66.8%,102%,85%,102%,99.5%,
CC(C)Cn1cnc2c(NCn3nc(-c4cc(Cl)cc(Cl)c4Cl)n(/N=C/c4ccc(Cl)cc4)c3=S)nc3ccccc3c21,106%,53.8%,109%,73.4%,80.7%,102%,71.9%,90.4%,77.2%,91.1%,91.1%,90.5%,108%,86.6%,83.6%,57.2%,72%,74.4%,112%,
O=c1ncc(-c2ccc(C(F)(F)F)cc2)c(NC2CCCCCC2)[nH]1,78.5%,30%,-26.4% (active),79%,76.4%,62.3%,3% (active),91.7%,,103%,56.5%,87%,54.9%,,25.7%,20.9%,29.6%,57.9%,49.3%,34.8%
Cc1cc(C)nc(NS(=O)(=O)c2ccc(Nc3nc4nc(SCc5ccccc5)nc(-c5ccc(O)cc5)c4c(=O)[nH]3)cc2)n1,136%,84.2%,67.7%,93.8%,78.6%,84%,83.3%,98.9%,113%,109%,123%,88.3%,74.9%,94.6%,67.7%,99.5%,83.5%,101%,86.3%,
O=C1C(=O)c2c(nc3ccc(Cl)cn23)-c2ccccc21,-100% (active),-100% (active),-81.8% (active),-59% (active),-100% (active),-95.3% (active),-80.3% (active),-100% (active),-93.3% (active),-100% (active),-84.8% (active),-87.7% (active),-100% (active),-100% (active),-86.6% (active),-100% (active),-100% (active),-100% (active),-100% (active),
C[C@@H]1CN(c2nc3c(cc2F)c(=O)c(C(=O)O)cn3C(C)(C)C)C[C@H](C)N1,114%,90.8%,91.3%,88.4%,-17.3% (active),114%,96.5%,107%,91.2%,,95.8%,114%,106%,103%,89.1%,92.4%,90%,90.5%,122%,
Cc1cc(=O)[nH]c(/C(=N/Nc2ccccc2)C(=O)c2ccc(Cl)cc2)n1,105%,52.7%,114%,102%,28.5%,117%,75.7%,92.3%,103%,112%,105%,128%,95.5%,107%,92.6%,92.4%,92%,98.9%,110%,
COc1cc(-c2nc3sc4c(c3c(=O)[nH]2)CCCCCC4)cc(OC)c1OC,12.1%,5.92% (active),25.6%,7.21% (active),0.561% (active),27.2%,13.7%,-5.36% (active),63.7%,24.8%,10.5%,-0.669% (active),21.2%,25.8%,38%,8.73% (active),19.1%,,51.6%,
O=C(COc1ccc(/C=C2\Cc3ccccc3C2=O)cc1)c1ccc(Cl)cc1,117%,92.9%,124%,82.2%,121%,120%,121%,101%,100%,96.1%,109%,94.5%,95.7%,93.7%,92.1%,98.4%,95.2%,92.8%,117%,
Cc1ccc2c(c1)C(=O)/C(=C\Nc1ccc(C(N)=O)cc1)C(O)O2 (stereo not given),107%,97.7%,86.7%,83.1%,111%,82.8%,94%,99.8%,118%,85.9%,105%,74.8%,106%,85.6%,76.4%,104%,106%,85.3%,99.8%,
COC(=O)c1cc2c(/C=C3/NC(=S)NC3=O)coc2n1C,134%,95.6%,58.4%,82.2%,38.4%,37.7%,45.2%,82.2%,107%,90.3%,116%,79.4%,101%,70.7%,66.7%,96.5%,86.6%,98.2%,97%,
O=C(Nc1ccc(Cl)cc1)Nc1ccccc1CNc1nc(Nc2ccc(OCCN3CCCC3)cc2)ncc1Cl,-42.9% (active),-4.05% (active),-81% (active),-51% (active),-64.6% (active),41.7%,89.2%,77.6%,,6.28% (active),0.197% (active),-17% (active),42%,,-8.19% (active),50.2%,99.3%,-95.1% (active),-77.7% (active),-76.3% (active)
Cc1[nH]c(=O)[nH]c(=O)c1CCSSCCc1c(C)[nH]c(=O)[nH]c1=O,113%,95.8%,115%,119%,111%,113%,98.4%,110%,,113%,99.2%,97.1%,105%,,99.6%,103%,104%,97.8%,114%,95.1%
COc1cccc(CCN2C(=O)CCC3=C2CCC3=O)c1,114%,106%,100%,78.2%,112%,119%,97.6%,97.8%,,,106%,84.4%,102%,,93.5%,98.2%,97.8%,97.9%,111%,83.8%
O=C1/C(=C/c2ccccc2Cl)CCc2ccccc21,108%,105%,104%,111%,107%,96.7%,65.3%,106%,,104%,97.2%,105%,89.7%,,95.6%,102%,94.2%,91.7%,101%,104%
O=C(c1ccc(Cl)cc1)c1ccc(Cl)cc1,108%,98.2%,129%,124%,103%,104%,102%,107%,,113%,102%,112%,109%,,110%,96.4%,103%,103%,106%,114%
